# Bioassay records deposited in PubChem by National Center for Advancing Translational Sciences (NCATS).
# D1 antag: antagonists of human D1 dopamine receptor. P21728. actives 3.2% (n = 360,000). activity change, negative = inhibition, % at 10 µM. HEK293 TREx D1 cells, calcium flux, dopamine EC80; active compounds read low; in the data active = activity change below about -30%; note: % is set by controls: 0 for no effect and ±100 for the full control effect
# Target sequence (P21728 whole entry, looked up): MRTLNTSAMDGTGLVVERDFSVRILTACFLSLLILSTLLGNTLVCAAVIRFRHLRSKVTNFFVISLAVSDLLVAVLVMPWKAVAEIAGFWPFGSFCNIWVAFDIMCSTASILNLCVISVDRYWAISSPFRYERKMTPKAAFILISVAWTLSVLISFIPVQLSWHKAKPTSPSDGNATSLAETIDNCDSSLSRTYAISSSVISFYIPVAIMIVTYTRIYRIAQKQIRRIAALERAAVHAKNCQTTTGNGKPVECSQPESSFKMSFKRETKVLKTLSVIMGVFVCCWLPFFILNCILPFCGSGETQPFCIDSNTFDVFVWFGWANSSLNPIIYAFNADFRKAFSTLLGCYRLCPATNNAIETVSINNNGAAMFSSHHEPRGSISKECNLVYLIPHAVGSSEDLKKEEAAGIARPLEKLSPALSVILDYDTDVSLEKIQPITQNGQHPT
#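 Cells carrying a force-coupled, tetracycline-inducible human D1 receptor report calcium flux. Each well gets a 10 s baseline, compound with 180 s monitoring, then an EC80 dopamine stimulus with a second 180 s kinetic read.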
# D1 ag: agonists of human D1 dopamine receptor | P21728 | HEK293 T-REx D1 cells, calcium flux, agonist mode | activation, % at 2 µM | actives 1% (n = 360,000) | AID 504660; in the data active = activation above about 30%; note: 0% is about no effect
#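 Agonism was scored from calcium flux recorded over 180 s (1 read/s) after pintool compound addition, following a 10-cycle baseline. Cells were inducible force-coupled HEK293 TREx D1, plated overnight at 30 C and loaded with no-wash calcium dye.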
# D1 potentiator: potentiators of human D1 dopamine receptor; HEK293 TREx D1 cells, calcium flux, dopamine EC20 potentiation; AID 504651; potentiation, % at 10 µM; P21728; actives 0.036% (n = 360,000); in the data active = potentiation above about 30%; note: 0% is about no effect
# DRD3 agonist: D3 dopamine receptor (human) agonism | P35462 | D3R DiscoveRx beta-arrestin cells, luminescence, 90 min | max activation, % | actives 0.58% (n = 410,000); in the data active = max activation above about 30%; note: 0% is about no effect
#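 Agonist-mode cell screen: cells plated at 1500/well and incubated overnight at 37 °C, then exposed to library compounds for 90 min at 37 °C. Detection reagent was added for 30–60 min at room temperature, and luminescence was read.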
# DRD3 antagonist: D3 dopamine receptor (human) antagonism; actives 2.5% (n = 360,000); P35462; D3R cells, DiscoveRx beta-arrestin luminescence, antagonist mode; active compounds read low; max response, negative = inhibition, %; in the data active = max response below about -50%; note: % is set by controls: 0 for no effect and ±100 for the full control effect
#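 Cells plated overnight at 1500 cells/well, then exposed to library compounds with dopamine controls for 90 minutes at 37 degrees C. DiscoveRx reagent added for 30–60 minutes at room temperature; luminescence read, quantitative HTS format.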
# * = called active by the depositor; ? = inconclusive; nt = no result shown. This is a sample that favours compounds with a hit; in the whole collection about 6.1% have one here.
SMILES,D1 antag,D1 ag,D1 potentiator,DRD3 agonist,DRD3 antagonist
COc1c(C=O)cc2c3c1CCCN3CCC2,9,0,-4,-4,2
O=C(Nc1ccc2c(c1)OCO2)c1cc2nc(C3CC3)cc(C(F)(F)F)n2n1,4,1,2,20,14
Cn1c(SCc2c(F)cccc2Cl)nc2c(c1=O)SCC2,-31*,2,-8,-6,5
CCOc1ccc(CNC(=O)C2CCN(C3=NS(=O)(=O)C(c4ccc(C)cc4)=C3CC)CC2)cc1,-18,1,-6,-7,nt
Cc1cccc(NS(=O)(=O)c2ccc3[nH]c(=O)ccc3c2)c1C,1,12,-2,-18,nt
COc1ccc(C2NC(C(=O)O)Cc3c2[nH]c2ccccc32)cc1CN1CCN(c2ccc(F)cc2)CC1 (stereo unspecified),-48*,1,-15,-10,1
COc1ccc(N=Nc2nc3cc(Br)c(Br)cc3n2C)c(OC)c1,-12,88*,-5,-14,-18
COc1ccc(Cl)cc1S(=O)(=O)NCc1ccc2c(c1)CCN2C(=O)c1cccc(C)c1,-1,2,-3,-4,nt
CCC(=O)c1ccc(N2CCN(C(=O)c3ccccc3Br)CC2)c(F)c1,-23,9,0,-3,-10
CC(C)CCNC(=O)C1CCN(c2nc3ccc(Cl)cc3[nH]2)CC1,8,0,-1,2,nt
Cn1c(C=O)c(-c2ccc3cc[nH]c3c2)c2ccccc21,nt,2,-1,31*,15
Cc1cc(C)c(S(=O)(=O)NCC(c2ccco2)N2CCN(c3ccccc3)CC2)c(C)c1 (stereo unspecified),nt,-2,-5,-18,nt
CN(C)CCO[C@@H](c1ccc(Cl)cc1)c1ccccn1,-6,3,-1,-9,?
O=C(NCCc1ccccc1)C(=O)NCC1OCCCN1S(=O)(=O)c1cc(F)ccc1F (stereo unspecified),-15,2,1,-3,?
CCOc1ccccc1OCCCOc1ccc(C)cc1Br,5,3,3,-1,46
O=C1OC[C@H](Cc2ccc3c(c2)OCO3)/C1=C\c1ccc2c(c1)OCO2,-33*,20,0,3,5
COc1ccc(CCNC(=O)Cn2cc(S(=O)(=O)Cc3ccc(F)cc3)c3ccccc32)cc1OC,-22,6,-3,-5,nt
Cc1ccc(S(=O)(=O)N2CCC(C(=O)OCC(=O)N(C)C3CCCCC3)CC2)cc1C,-38*,3,-10,2,1
CC1(c2nnc(Cc3ccccc3)o2)CC(c2cccc([N+](=O)[O-])c2)=NO1 (stereo unspecified),-28,6,-1,32*,13
O=C(NCc1ccccc1Cl)C(=O)NCC(c1cccs1)S(=O)(=O)c1ccccc1 (stereo unspecified),nt,3,-3,-26,nt
Fc1cccc(CNc2ncnc3ccc(-c4ccccc4Cl)cc23)c1,-8,0,1,nt,nt
O=c1c2ccccc2n(Cc2ccccc2Cl)c(=O)n1CCc1ccccc1,5,3,2,6,nt
CCOC(=O)C1CCN(CCCSc2ccc(C)cc2)CC1,nt,nt,nt,-21,-87*
CC1Cc2cc(S(=O)(=O)NCc3ccc(N(C)C)cc3)ccc2N1C(=O)C1CCC1 (stereo unspecified),-16,6,1,-18,nt
CC1CCN(S(=O)(=O)c2ccc(NC(=O)CN3CCN(c4ccccc4)CC3)cc2)CC1,14,1,-3,110*,12
SMILES,D1 antag,D1 ag,D1 potentiator,DRD3 agonist,DRD3 antagonist
Oc1cc2ccccc2cc1-c1n[nH]c(=S)o1,4,1,1,-2,-50*
CCN(CC)C(=O)C[n+]1cccc(C(N)=O)c1,-31*,2,-4,-1,-4
CSc1cccc(NC(=O)N2CCN(c3cc(-c4noc(C)n4)ccc3C)CC2)c1,1,1,-4,-4,nt
Cc1cccc(N2CCN(C(=S)NC3CCCCC3)CC2)c1C,-33*,6,-4,-1,-15
Cc1ccc(Nc2c(-c3ccccn3)nc3cccc(C)n23)cc1,6,1,4,-27,-82*
CS(=O)(=O)N1CCC(C(=O)Nc2ccc(Cl)c(Cl)c2)CC1,-59*,20,-5,-8,-12
Cc1ccc(CN2CCN(c3ncccn3)CC2)o1,1,3,-2,-8,-54*
O=C(NC(c1ccccc1)c1cnccn1)C1CCN(CCOc2ccc(Cl)cc2Cl)CC1 (stereo unspecified),nt,nt,nt,-13,-84*
